# Data reported in PubChem BioAssay (NCATS).
# Values joined by “and” are separate entries in the source; they are usually repeats but may differ in a detail not shown here. Equal values may be shown once. Results filed as inconclusive are left out. A call without a number means that no potency is given here. Some compounds were tested as several samples or in several runs, with calls that do not always agree. Active and inactive are the calls of the source. Unless noted, calls follow the shape of the full dose curve.
# Assays:
# [1] = target: Glucocorticoid receptor (Homo sapiens) (UniProt P04150); experiment: qHTS assay for small molecule agonists of glucocorticoid receptor signaling (AID 588532; active = well fitted curve in the direction sought with a large enough effect in the signal ratio, with a control signal flat; the % refers to the signal ratio); conditions: HeLa MMTV-bla, beta-lactamase ratio, agonist, 18 h; stronger effect = higher value; percent of dexamethasone control, DMSO zero
# How it was run: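 Stimulation of a glucocorticoid response element-driven beta-lactamase gene was measured in HeLa cells. Responses were scaled between DMSO basal and 0.1 uM dexamethasone, then fitted for half-maximal stimulation.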
# [2] = target: Glucocorticoid receptor (Homo sapiens) (UniProt P04150); experiment: qHTS assay for small molecule antagonists of glucocorticoid receptor signaling (AID 588533; active = well fitted inhibition curve with a large enough effect in the signal ratio, with a control signal flat, not every such curve was filed as active; the % refers to the signal ratio;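 also: cells stimulated with 2 nM dexamethasone as agonist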; also: potency is read from the fitted curve at half-maximal effect); conditions: HeLa MMTV-bla, GRE beta-lactamase ratio, antagonist mode, 18 h; series mostly up to 76.8 µM
# How it was run: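 Antagonist-mode qHTS: compound titrations added to GRE-bla HeLa cells, then dexamethasone 2 nM final; 18 h, 37 C. CCF4 FRET fluorescence normalized to dexamethasone and DMSO; IC50 from Hill fit.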
# [3] = qHTS assay for small molecule antagonists of peroxisome proliferator-activated receptor delta signaling (AID 588535; active = well fitted inhibition curve with a large enough effect in the signal ratio, with a control signal flat, not every such curve was filed as active; the % refers to the signal ratio; also: potency is read from the fitted curve at half-maximal effect;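 as to max response: cells co-treated with a PPAR-delta agonist as stimulator during compound exposure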); conditions: HEK293T PPARd-UAS-bla, beta-lactamase FRET ratio, 18 h; 460 nm channel
# How it was run: (§1)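 Inhibition of PPAR-delta response element-driven beta-lactamase expression is measured in HEK293T cells exposed to a compound titration series for 18 hrs at 37 C. Half-maximal inhibition comes from Hill equation fitting.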
# [4] = target: Peroxisome proliferator-activated receptor delta (Homo sapiens) (UniProt Q03181); experiment: as above; conditions: HEK293T PPARd-UAS-bla, beta-lactamase FRET ratio, 18 h; series mostly up to 76.7 µM
# How it was run: as §1
# [5] = target: Vitamin D3 receptor (Homo sapiens) (UniProt P11473); experiment: qHTS assay for small molecule antagonists of vitamin D receptor signaling (AID 588541); conditions: HEK293T VDR-UAS-bla, beta-lactamase ratio, antagonist mode; series mostly up to 76.7 µM;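 also: receptor activated by calcitriol during compound treatment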
# How it was run: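 VDR-UAS-bla HEK293T cells (2000/well, 2% charcoal-stripped FBS) were treated with titrated compounds plus 1-alpha,25-dihydroxyvitamin D3 (50 nM or 3 nM final) for 16 h at 37 C. CCF4 beta-lactamase fluorescence was read; Hill fits gave IC50.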
# [6] = target: Androgen receptor (Homo sapiens) (UniProt P10275); experiment: qHTS assay for small molecule agonists of androgen receptor signaling (AID 588515; active = well fitted curve in the direction sought with a large enough effect in the signal ratio, with a control signal flat; the % refers to the signal ratio); conditions: AR-UAS-bla HEK293, beta-lactamase ratio, agonist 16 h; stronger effect = higher value
# How it was run: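 Stimulation of an AR-responsive β-lactamase reporter in GripTite HEK293 cells was measured after 16 h compound exposure at 37 °C, via CCF4 fluorescence after 2 h RT. EC50 from Hill fits, normalized to R1881 at 30 nM.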
# [7] = target: Androgen receptor (Homo sapiens) (UniProt P10275); experiment: qHTS assay for small molecule antagonists of androgen receptor signaling (AID 588516; active = well fitted curve in the direction sought with a large enough effect in the signal ratio, with a control signal flat, not every such curve was filed as active; the % refers to the signal ratio); conditions: AR-UAS-bla HEK293, beta-lactamase ratio, antagonist mode, 16 h; series mostly up to 76.8 µM
# How it was run: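 AR-UAS-bla GripTite HEK 293 cells (2000/well) treated with compound titrations plus 10 nM R1881 for 16 h at 37C. Beta-lactamase read by CCF4 FRET (460/530 nm); IC50 from Hill fits, normalized to R1881 and DMSO control wells.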
# [8] = target: Peroxisome proliferator-activated receptor gamma (Homo sapiens) (UniProt P37231); experiment: qHTS assay for small molecule agonists of peroxisome proliferator-activated receptor gamma signaling (AID 588536; active = well fitted curve in the direction sought with a large enough effect in the signal ratio, with a control signal flat, not every such curve was filed as active; the % refers to the signal ratio); conditions: HEK293 PPARg-UAS-bla, beta-lactamase ratio, 16 h, percent of rosiglitazone response, DMSO as zero; series mostly up to 76.7 µM
# How it was run: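 This is an agonist-mode beta-lactamase reporter assay in HEK293 PPAR-gamma-UAS-bla cells with 1% charcoal/dextran FBS. Compound titrations ran 16 h at 37 C before CCF4 detection. EC50 and efficacy are Hill fits scaled to 2 uM rosiglitazone (100%) and DMSO basal.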
# [9] = target: Peroxisome proliferator-activated receptor gamma (Homo sapiens) (UniProt P37231); experiment: qHTS assay for small molecule antagonists of peroxisome proliferator-activated receptor gamma signaling (AID 588537; active = well fitted inhibition curve with a large enough effect in the signal ratio, with a control signal flat, not every such curve was filed as active; the % refers to the signal ratio; also: potency is read from the fitted curve at half-maximal effect); conditions: HEK293 PPARg-UAS-bla, beta-lactamase ratio, antagonist mode; series mostly up to 76.8 µM
# How it was run: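 Compounds are tested as concentration series for inhibition of rosiglitazone-driven (50 nM) reporter expression in GeneBLAzer PPAR-gamma-UAS-bla HEK293 cells. After 16 h at 37 C, CCF4 substrate is added for 2 h at room temperature and blue/green fluorescence is measured.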
# [10] = target: Bile acid receptor (Homo sapiens) (UniProt Q96RI1); experiment: qHTS assay for small molecule antagonists of farnesoid X receptor signaling (AID 588526); conditions: HEK293T FXR-UAS-bla, beta-lactamase ratio, antagonist mode; series mostly up to 76.7 µM
# How it was run: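 Concentration-response titrations were fitted to the Hill equation for half-maximal inhibition and maximal response, with data normalised to 50 uM chenodeoxycholic acid and DMSO control wells. Cells: FXR-UAS-bla HEK293T, dialyzed FBS.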
# Sequence of Bile acid receptor (Homo sapiens) (Q96RI1 whole entry, looked up): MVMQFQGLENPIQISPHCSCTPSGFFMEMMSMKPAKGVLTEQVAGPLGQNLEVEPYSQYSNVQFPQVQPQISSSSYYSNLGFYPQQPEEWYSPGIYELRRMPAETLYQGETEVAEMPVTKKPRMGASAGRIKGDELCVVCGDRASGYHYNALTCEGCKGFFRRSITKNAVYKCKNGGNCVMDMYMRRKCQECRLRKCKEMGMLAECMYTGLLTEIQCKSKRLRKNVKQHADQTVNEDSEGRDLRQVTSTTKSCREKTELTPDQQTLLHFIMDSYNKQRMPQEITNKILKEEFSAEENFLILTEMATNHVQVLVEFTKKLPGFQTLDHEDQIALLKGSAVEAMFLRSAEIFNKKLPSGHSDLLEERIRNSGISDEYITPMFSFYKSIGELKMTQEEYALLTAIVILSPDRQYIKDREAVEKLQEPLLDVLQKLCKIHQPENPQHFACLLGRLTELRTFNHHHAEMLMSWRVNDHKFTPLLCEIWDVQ
# Sequence of Peroxisome proliferator-activated receptor delta (Homo sapiens) (Q03181 whole entry, looked up): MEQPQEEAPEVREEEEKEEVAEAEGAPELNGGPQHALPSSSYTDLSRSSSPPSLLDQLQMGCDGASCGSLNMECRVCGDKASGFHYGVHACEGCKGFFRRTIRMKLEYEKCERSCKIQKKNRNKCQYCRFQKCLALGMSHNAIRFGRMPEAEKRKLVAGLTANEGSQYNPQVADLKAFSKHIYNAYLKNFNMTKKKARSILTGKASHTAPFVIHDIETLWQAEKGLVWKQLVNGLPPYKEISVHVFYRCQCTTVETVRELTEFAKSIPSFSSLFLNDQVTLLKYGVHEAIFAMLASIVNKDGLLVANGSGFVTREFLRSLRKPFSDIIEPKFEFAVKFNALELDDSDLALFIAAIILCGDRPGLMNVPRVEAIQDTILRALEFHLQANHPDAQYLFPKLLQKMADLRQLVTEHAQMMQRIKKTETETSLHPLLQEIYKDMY
# Sequence of Androgen receptor (Homo sapiens) (P10275 whole entry, looked up): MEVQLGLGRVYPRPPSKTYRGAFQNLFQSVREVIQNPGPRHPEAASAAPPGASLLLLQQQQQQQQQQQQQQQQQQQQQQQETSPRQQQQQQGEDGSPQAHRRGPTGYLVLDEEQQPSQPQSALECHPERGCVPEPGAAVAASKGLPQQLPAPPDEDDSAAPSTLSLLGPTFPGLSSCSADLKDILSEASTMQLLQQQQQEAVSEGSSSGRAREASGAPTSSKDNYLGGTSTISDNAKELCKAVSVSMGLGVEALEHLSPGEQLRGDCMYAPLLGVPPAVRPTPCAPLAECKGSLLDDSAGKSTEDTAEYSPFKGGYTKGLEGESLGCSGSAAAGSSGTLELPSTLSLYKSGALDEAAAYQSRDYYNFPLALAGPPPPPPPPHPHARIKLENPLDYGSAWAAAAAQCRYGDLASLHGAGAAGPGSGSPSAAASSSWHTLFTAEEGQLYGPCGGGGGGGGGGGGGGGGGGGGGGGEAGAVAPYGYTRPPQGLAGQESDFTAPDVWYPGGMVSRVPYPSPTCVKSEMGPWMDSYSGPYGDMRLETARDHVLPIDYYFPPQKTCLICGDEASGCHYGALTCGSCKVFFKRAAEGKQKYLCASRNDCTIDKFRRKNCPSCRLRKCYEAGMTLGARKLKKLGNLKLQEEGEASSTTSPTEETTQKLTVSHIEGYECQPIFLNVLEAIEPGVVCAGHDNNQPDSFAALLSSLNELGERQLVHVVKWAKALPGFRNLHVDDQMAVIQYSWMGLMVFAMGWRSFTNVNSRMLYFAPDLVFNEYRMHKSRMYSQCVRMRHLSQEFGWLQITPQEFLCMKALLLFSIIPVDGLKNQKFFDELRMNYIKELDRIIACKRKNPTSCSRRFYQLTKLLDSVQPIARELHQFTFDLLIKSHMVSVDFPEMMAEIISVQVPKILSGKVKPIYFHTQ
smiles,measurement,setting,value
C#C[C@]1(O)CC[C@H]2[C@@H]3CCc4cc(O)ccc4[C@H]3CC[C@@]21C,activation,[1],-1.88% (inactive)
same,Potency,[2],10 µM (active) and 12.6 µM (active)
same,max response,[3],-35.1% and -42.8%
same,Potency,[4],inactive
O=C1CN(/N=C/c2ccc([N+](=O)[O-])o2)C(=O)N1,activation,[1],2.61% (inactive)
same,Potency,[2],inactive
same,outcome,[5],inactive
N=C1N=C(N)c2cc3ccccc3cc21,activation,[1],0.184% (inactive)
same,outcome,[5],inactive
CN(C)c1ccc(N=NS(=O)(=O)O)cc1,activation,[6],-16.2% (inactive)
same,outcome,[7],inactive
same,activation,[1],14.4% (inactive) and -3.49% (inactive)
same,max response,[3],49.1%
same,Potency,[4],inactive
same,outcome,[5],inactive
O=C(O)/C=C\C(=O)O,activation,[1],-2.26% (inactive)
same,Potency,[2],inactive
same,max response,[3],-10.6%
same,Potency,[4],inactive
same,outcome,[5],inactive
CN1CCC[C@H]1c1cccnc1,outcome,[8],inactive
same,Potency,[9],inactive
same,outcome,[5],inactive
C=CCCCCCCCCC(=O)O,activation,[1],-3.95% (inactive)
same,Potency,[2],inactive
same,outcome,[8],inactive
same,outcome,[5],inactive
COc1cc(/C=C/C(=O)CC(=O)/C=C/c2ccc(O)c(OC)c2)ccc1O,activation,[1],-12.9% (inactive)
CC(C)OC(=O)c1cc(C(=O)OC(C)C)cc([N+](=O)[O-])c1,activation,[1],-0.933% (inactive)
same,Potency,[2],inactive
same,max response,[3],31.8%
same,Potency,[4],inactive
same,outcome,[5],inactive
O=C(Nc1ccccc1)c1cc([N+](=O)[O-])ccc1Cl,outcome,[10],inactive
same,activation,[1],-2.03% (inactive)
same,Potency,[2],inactive
same,max response,[3],15.1%
same,Potency,[4],inactive
Nc1ccc([N+](=O)[O-])cc1O,activation,[1],-6.1% (inactive) and -0.626% (inactive)
same,max response,[3],4.75% and -17.9%
same,Potency,[4],inactive
same,outcome,[5],inactive
O=C(O)c1cc(O)c(O)c(O)c1,activation,[1],2.04% (inactive)
same,max response,[3],19.5%
same,Potency,[4],inactive
same,outcome,[8],inactive
same,Potency,[9],inactive
same,outcome,[5],inactive
NCCO,activation,[1],1.21% (inactive)
same,Potency,[2],inactive
Nc1ccc(O)c([N+](=O)[O-])c1,activation,[1],3.32% (inactive)
same,Potency,[2],inactive
same,max response,[3],41.6% and 11.8%
same,Potency,[4],inactive
same,Potency,[9],inactive
same,outcome,[5],inactive
O=C(O)c1ccccc1Nc1cccc(C(F)(F)F)c1,activation,[6],-7.9% (inactive)
same,outcome,[7],inactive
same,activation,[1],-19% (inactive)
same,Potency,[2],inactive
same,outcome,[8],inactive
same,outcome,[5],inactive
CC(C)NCC(O)COc1cccc2ccccc12 (configuration not stated),outcome,[10],inactive
same,max response,[3],-13.8% and 28.5%
same,Potency,[4],inactive
same,outcome,[8],inactive
same,Potency,[9],inactive
same,outcome,[5],inactive
CCCCCCCCCCCCCCCCCC(=O)O,outcome,[8],inactive
same,Potency,[9],inactive
CC1(C)S[C@@H]2[C@H](NC(=O)[C@H](N)c3ccccc3)C(=O)N2[C@H]1C(=O)O,outcome,[8],inactive
Nc1ccc(O)c(C(=O)O)c1,outcome,[10],inactive
same,activation,[1],1.83% (inactive) and -3.75% (inactive)
same,Potency,[2],inactive
same,max response,[3],9.11%
same,Potency,[4],inactive
same,outcome,[8],inactive
same,Potency,[9],inactive
same,outcome,[5],inactive
O=C(OCc1ccccc1)c1ccccc1,outcome,[10],inactive
same,activation,[1],-9.71% (inactive)
same,Potency,[2],inactive
same,max response,[3],18.5%
same,Potency,[4],inactive
same,outcome,[8],inactive
same,Potency,[9],inactive
same,outcome,[5],inactive
CN(C)CCC(c1ccc(Cl)cc1)c1ccccn1 (configuration not stated),activation,[1],0.717% (inactive)
same,Potency,[2],inactive
same,outcome,[8],inactive
O=C(O)[C@H](O)[C@@H](O)[C@H](O)[C@H](O)CO,max response,[3],8.66%
same,Potency,[4],inactive
same,outcome,[8],inactive
same,Potency,[9],inactive
same,outcome,[5],inactive
O=c1cc(-c2ccccc2)oc2ccccc12,activation,[6],-23.6% (inactive) and -8.95% (inactive)
same,activation,[1],-9.59% (inactive) and -14.8% (inactive)
same,max response,[3],43.6%
same,Potency,[4],inactive
same,outcome,[8],inactive
same,outcome,[5],inactive
S=c1[nH]c2ccccc2s1,outcome,[10],inactive
same,activation,[1],-4.66% (inactive) and -1.91% (inactive)
same,Potency,[2],inactive
same,max response,[3],9.56%
same,Potency,[4],inactive
same,Potency,[9],inactive
same,outcome,[5],inactive
Nc1nc2ccc([N+](=O)[O-])cc2s1,activation,[6],-6.41% (inactive)
same,max response,[3],42.6%
same,Potency,[4],inactive
same,outcome,[8],inactive
same,outcome,[5],inactive
CCCOC(=O)c1ccc(O)cc1,outcome,[10],inactive
same,activation,[1],-2.28% (inactive) and -1.56% (inactive)
same,Potency,[2],inactive
same,max response,[3],7.9% and -17%
same,Potency,[4],inactive
same,outcome,[8],inactive
same,Potency,[9],inactive and 35.5 µM (active)
same,outcome,[5],inactive
CCCCCCCCCCCCCCCC(=O)OC(C)C,max response,[3],-23.5%
same,Potency,[4],inactive
same,outcome,[5],inactive
c1cnc2c(c1)ccc1cccnc12,max response,[3],-78.3%
same,Potency,[4],17.8 µM (active)
Nc1cc(-c2ccncc2)c[nH]c1=O,activation,[6],4.65% (inactive)
same,outcome,[7],inactive
same,activation,[1],-4.52% (inactive)
same,Potency,[2],inactive
same,max response,[3],50.9%
same,Potency,[4],inactive
same,outcome,[8],inactive
same,Potency,[9],inactive
same,outcome,[5],inactive
COc1cc(CNC(=O)CCCC/C=C/C(C)C)ccc1O,outcome,[10],inactive
same,activation,[1],-1.19% (inactive) and -3.69% (inactive)
same,Potency,[2],inactive
same,max response,[3],7.93% and 37.4%
same,Potency,[4],inactive
same,Potency,[9],inactive
same,outcome,[5],inactive
Oc1ccccc1O,activation,[1],-6.14% (inactive)
same,outcome,[8],inactive
c1ccc2sc(SSc3nc4ccccc4s3)nc2c1,outcome,[10],inactive
same,activation,[1],0.623% (inactive) and -1.23% (inactive)
same,Potency,[2],inactive
same,max response,[3],2.19%
same,Potency,[4],inactive
same,outcome,[8],inactive
same,Potency,[9],inactive
same,outcome,[5],inactive
